Results: ChEMBL document CHEMBL3988442, “University of Dundee, Small-Polar-MMV Screening Library” (2021)
Hit rate of the full screen: of about 48,000 compounds, about 13,000 (27%) showed an effect of 50% or more. This is one part of the list.

What follows are compounds tested on Wolbachia pipientis (assay: Anti-Wolbachia Cell-Based Screen). Conditions: 5 µM.
Format: functional
Design: scale not given: in the data most compounds retested in dose-response had high values

SMILES | Percent Effect [%]
CN(C)CC(=O)N1CCOCC(Cc2ccccn2)C1 (stereo not drawn) | 100.7
Cc1cccc(C2CCCN2C(=O)CN(C)S(C)(=O)=O)c1C (stereo not drawn) | -12.58
Cc1nnc([C@H]2C[C@H]3OCC[C@H]3N(S(=O)(=O)C3CC3)C2)o1 | 7.121
COc1ccc([C@@H]2CN(Cc3cccnc3N)C[C@H]2N(C)C)cc1 | 89.74
Cc1nc(C)n(CC2CCCN(CCNC(=O)OC(C)(C)C)C2)n1 (stereo not drawn) | -2.681
COc1cc(C(C)NCc2scnc2C)ccc1SC(F)F (stereo not drawn) | -45.23
Cc1ccc(-c2nc(CC(=O)N3CCCC(NC(=O)C(C)C)C3)cs2)o1 (stereo not drawn) | 6.035
Cc1cnc(CCNC(=O)NCCc2ccc(O)cc2)s1 | 116.1
Cc1nccn1CCCC(=O)N1CCC2(CCC(=O)N(C(C)C)C2)CC1 | 98.73
CC(C)=CCN1CCC2(CC1)CC(=O)N(Cc1cc(F)cc(F)c1)C2 | 132.9
O=C(O)C1CN(Cc2cnc(C3CCCCC3)nc2)CCO1 (stereo not drawn) | -13.64
COc1ccccc1N1CCC(CNS(=O)(=O)c2cccs2)C1 (stereo not drawn) | -9.312
O=C(CCC1CCCN(C(=O)CCN2CCCCO2)C1)N1CCCC1 (stereo not drawn) | 3.672
CC(=O)c1ccccc1C(=O)NCC1(CO)CC1 | -16.93
O=C(O)C(F)(F)F.c1csc(CN2CCC3(CCCN(c4nncs4)C3)C2)n1 (stereo not drawn) | -3.653
O=C(O)C(F)(F)F.O=S(=O)(C1CC1)N1CCO[C@H]2[C@@H](Oc3ncccc3F)CC[C@@H]21 | 120.5
CCc1ncnc2c1CCN(Cc1ccccn1)CC2.O=C(O)C(F)(F)F.O=C(O)C(F)(F)F | 16.56
COc1cc(N2CCN(Cc3ccsc3)C(CCO)C2)nc(N)n1 (stereo not drawn) | 10.71
CC(C)NC(=O)N1CCC(c2nccn2C(C)C)CC1 | 0.5032
CCOC(=O)c1n[nH]cc1CN1CCOC(Cc2ccccc2)C1 (stereo not drawn) | 4.032
CN(C)C(=O)N1CC(C(=O)NCC2CC2)C2(CCOCC2)C1 (stereo not drawn) | 105.7
Cc1nc(NCCc2noc(C3CCCO3)n2)c2sccc2n1 (stereo not drawn) | 194.7
COC1CCN(C(=O)c2cc(-c3ccc(Cl)cc3)on2)CC1 | 1.194

SMILES | Percent Effect [%]
CS(=O)(=O)N1CCCCCC1C1CCN(c2ncccc2C#N)CC1 (stereo not drawn) | -0.7273
CCCS(=O)(=O)N1CCC2(CC1)CN(C(=O)N(C)C)c1ccccc12 | -3.576
Cc1noc(C)c1C(=O)NCC(C)N(C)C (stereo not drawn) | -3.203
O=C(CCc1ccccn1)N1CCN(C(=O)CC2CCCCC2)CC1 | -0.7864
Cc1nc(CN2CCN(C(C)C(=O)NC3CCCC3)CC2)cs1 (stereo not drawn) | -11.13
Cc1cc(C)n2ncc(CN3CCC(n4cc(CCO)nn4)CC3)c2n1 | 4.389
O=C1NC2(CCN(C(=O)Cc3ccsc3)CC2)CC1c1ccncc1 (stereo not drawn) | -1.55
Cc1cnc(CNS(=O)(=O)CCC2CCCO2)o1 (stereo not drawn) | -9.077
Cc1n[nH]c(NC(=O)c2ccc(COCC(F)(F)F)cc2)c1C | 90.05
COCC1Cn2nnc(-c3cnn(C)c3)c2CN1Cc1ccco1.O=C(O)C(F)(F)F (stereo not drawn) | -7.435
CC(=O)N1CCO[C@@H]2CN(C(=O)NCc3cccnc3)CC[C@@H]2C1.O=C(O)C(F)(F)F | -5.554
Cc1nc(CN(C)Cc2cnc(N3CCOCC3)s2)no1 | 89.45
N[C@@H]1CC[C@@H](NC(=O)c2ccccc2OC(F)(F)C(F)F)C1 | 3.993
O=C(CN1CCN(c2ccc3nncn3n2)CC1)NC1CCCCC1 | 14.04
NC(=O)c1cncc(-n2ccc(-c3cnccn3)n2)c1 | -26.19
NC(=O)CCN(CC(=O)NCc1ccccn1)c1ccc(F)cc1 | 119
O=C(Cc1cccc(Cl)c1)Nc1cnccc1SCCCO | 7.035
CC(C)OC(=O)CN1N=C(C(=O)N2CCCC2)S(=O)(=O)c2ccccc21 | 15.65
Cc1cccc(CNC(=O)CC2CCN(C(=O)C(C)C)CC2)n1 | 83.92
CC(=O)N1Cc2ccccc2OC2(CCN(C(=O)C3CCOC3)CC2)C1 (stereo not drawn) | 188.7
Cc1ccc2c(c1)OC(C)CN2C(=O)CCc1cccnc1 (stereo not drawn) | 9.162
O=C(NC1CCN(Cc2ccc(F)cc2)CC1)c1ccc2c(c1)CCC2 | -15.84
CS(=O)(=O)N1CCC[C@H]1c1ncnn1-c1ccc2c(c1)OCO2 | 23.33

SMILES | Percent Effect [%]
CCn1cnnc1C1CCN(C(=O)c2ccnc(N(C)C)c2)CC1 | 117.4
O=C(c1cccc2c1OCO2)N1CCCC(n2ccnc2)C1 (stereo not drawn) | 115.9
COc1ccccc1-c1ncc(CN2CCCC(CCC(N)=O)C2)s1 (stereo not drawn) | 16.75
COCC(C)NC(=O)Nc1cc(-c2ccccc2C)nn1CCO (stereo not drawn) | -26.76
CC1CCN(C(=O)[C@@H]2CC[C@@H]3[C@@H](CCN3c3ncc(F)cn3)O2)CC1.O=C(O)C(F)(F)F | -5.679
O=C(NC[C@H]1OC[C@@H](N(CC2CC2)CC2CC2)[C@@H]1O)Nc1ccccc1 | -9.212
Cc1cccc(NCc2ncc(C(C)(C)C)o2)c1 | -14.59
Cn1ccnc1CN1CCN(CC2CC2)[C@@H]2CS(=O)(=O)C[C@@H]21 | 106.1
CCN(Cc1ccoc1)C(=O)NC1CCN(CC=C(C)C)CC1 | -3.465
Cc1cc(F)ccc1CNCCn1cccn1 | -2.042
Cc1ncc(-c2ccnc(N3CCN(C)CC3)n2)c(-c2cccnc2)n1 | -5.726
CC(C)c1nc(C2CCCN2CC(=O)N2CCc3ccccc32)no1 (stereo not drawn) | 8.047
O=S(=O)(c1cccnc1)N1CCC(OCCCc2ccccc2)C1 (stereo not drawn) | -0.692
CCc1nnc(CSc2ccccn2)o1 | -8.933
CN(C)c1cc(C(=O)NCC2(c3cccc(F)c3)CCOCC2)ccn1 | -10.3
c1nc(N2CCCCC2Cn2cncn2)c2sccc2n1 (stereo not drawn) | 0.3831
Cc1ccc(Oc2ccc(NC(=O)NCC3CCOC3)cn2)cc1C (stereo not drawn) | -4.291
CC(C)c1nsc(NC2CC(=O)N(C(C)(C)C)C2)n1 (stereo not drawn) | 1.592
CC(=O)c1cccc(NC(=O)COc2c(C)n(C)ccc2=O)c1 | 5.404
COC(=O)CC1CCN(C(=O)c2ccccc2-n2nnnc2C)CC1 | 87.7
Cc1cccc(N2CCN(CCC(=O)NCc3cccnc3)CC2)c1 | 6.039
CN(C)C(=O)[C@H]1C[C@@H]2CCN(C3CCOCC3)C[C@@H]2O1.O=C(O)C(F)(F)F | 90.19
